Bioassay records: PubChem, National Center for Advancing Translational Sciences (NCATS)
An excerpt weighted towards active compounds, which were near 12% of everything screened.
Lassa entry inh: qHTS for Inhibitors of binding or entry into cells for Lassa Virus; hit rate 1.2% among 300,000; Lassa virus pseudotype entry inhibition, cell reporter; AID 540256, 2011; Potency, µM (highest dose often 37.9 µM), without a hit: at the highest dose activity change, negative = inhibition, usual class: inhibitors; calls by dose curve; tested in HEK293 cells; also: potency is read from the fitted curve at half-maximal effect; % is scaled to controls: 0 for no effect and ±100 for the full control effect; nearly all actives have a fitted effect of over 50% in size
MARV entry inh: qHTS for inhibitors of binding or entry into cells for Marburg Virus; Marburg virus pseudotyped entry inhibition, cell reporter; Potency, µM (series often up to 37.8 µM), without a hit: at the top dose activity change, negative = inhibition, hits mostly inhibitors; hit rate 1.8% among 300,000; AID 540276, 2011; calls by dose curve; tested in HEK293 cells; also: potency is read from the fitted curve at half-maximal effect; % is scaled to controls: 0 for no effect and ±100 for the full control effect
Cycloheximide cs: Cycloheximide Counterscreen for Small Molecule Inhibitors of Shiga Toxin. cell reporter, cycloheximide protein synthesis inhibition counterscreen. max response, %. hit rate 12% among 300,000. AID 2314, 2010; in the data active = max response mostly above about 13%, no sharp cut-off; inactive = mostly below about 14%; also: read at 38.3 µM for the half of the compounds with a filed dose; 0% is about no effect
Shiga inhibitor: A qHTS for Small Molecule Inhibitors of Shiga Toxin. Vero cells, Shiga toxin protein synthesis inhibition reporter. inhibition, % at 38.7 µM. hit rate 9.2% among 290,000; in the data active = inhibition mostly above about 28%, no sharp cut-off; inactive = mostly below about 43%; also: 0% is about no effect
An asterisk follows results filed as active; [ ] = remark or other dose.

For COc1cccc(NC2c3ccccc3C(=O)N2Cc2ccco2)c1 (configuration not stated) the results were Cycloheximide cs -5 and Shiga inhibitor -15.
For Cc1ccccc1Nc1ncc(C#N)c(N)n1 the results were Cycloheximide cs 16 and Shiga inhibitor 33*.
Cc1sc(NC(=O)c2sc3nc4c(C)cccc4cc3c2N)c(C#N)c1C was read as Lassa entry inh 4%, MARV entry inh inconclusive, Cycloheximide cs 19* and Shiga inhibitor 37*.
Screening COc1ccccc1C(=O)OCC(=O)Nc1ccc(Cl)cn1 returned Cycloheximide cs 27* and Shiga inhibitor 15.
Screening COc1ccc(-c2nn(-c3ccccc3)cc2C2NC(=O)NC(C)=C2C(=O)OC(C)C)cc1Cl (configuration not stated) returned Lassa entry inh inconclusive and MARV entry inh 17%[46.1 µM].
Screening CC(C)c1ccc(/C=N/NC(=O)c2cccc(Cl)c2)cc1 returned Lassa entry inh inconclusive, MARV entry inh inconclusive, Cycloheximide cs 49* and Shiga inhibitor active.
Screening FC(F)(F)c1ccc(Nc2nnnc3ccccc23)cc1 returned Lassa entry inh 2%[46.1 µM], MARV entry inh -1%[46.1 µM], Cycloheximide cs 21* and Shiga inhibitor 36.
Cc1ccc(S(=O)(=O)NC(=O)c2ccc(-c3ccc(C)c4ccccc34)o2)cc1 was read as Lassa entry inh 19%, MARV entry inh 20%, Cycloheximide cs -4 and Shiga inhibitor -15.
`O=C(Nc1ccccc1C(=O)Nc1ccccc1)c1cccs1` gave Lassa entry inh 3%[46.1 µM], MARV entry inh inconclusive, Cycloheximide cs -4 and Shiga inhibitor -9.
`CC(=O)Nc1cccc(C(=O)NCCc2ccco2)c1` gave Lassa entry inh -21%, MARV entry inh -4%[46.1 µM], Cycloheximide cs 26* and Shiga inhibitor 78*.
For Cn1nc(-c2ccccc2F)c2cc(C(=O)NCc3ccccc3Cl)sc21 the results were Lassa entry inh inconclusive and MARV entry inh 21%[46.1 µM].
O=C1/C(=C/c2ccc(O)cc2)COc2ccccc21 was read as Lassa entry inh 9%, MARV entry inh 14%, Cycloheximide cs 29* and Shiga inhibitor 45*.
`Oc1ccc(Nc2nc(-c3ccc(O)cc3)cs2)cc1` gave Lassa entry inh inconclusive, MARV entry inh -17%, Cycloheximide cs 54* and Shiga inhibitor 80*.
`O=C(Nc1ccc2ncccc2c1)c1cccc(Br)c1` gave Cycloheximide cs 39* and Shiga inhibitor 47*.
For Cn1c(CN2CCCC2)nc2cc(NC(=O)c3ccco3)ccc21 the results were Lassa entry inh 18%, MARV entry inh 17%, Cycloheximide cs 33* and Shiga inhibitor 57.
`O[C@@H](CNC[C@H](O)c1ccccc1)c1ccccc1` gave Lassa entry inh 6%, MARV entry inh inconclusive, Cycloheximide cs 2 and Shiga inhibitor -4.
For O=C(N/N=C/c1c[nH]c2ccccc12)c1ccc2c(c1)OCCO2 the results were Lassa entry inh inconclusive, MARV entry inh inconclusive, Cycloheximide cs 55* and Shiga inhibitor 94*.
`Cc1ccccc1C(=O)OCC(=O)NCC1COc2ccccc2O1` (configuration not stated) gave Lassa entry inh -1% and MARV entry inh 0%.
For Nc1ccc(Br)cc1C(=O)O the results were Lassa entry inh inconclusive, MARV entry inh 1%, Cycloheximide cs -6 and Shiga inhibitor -9.
COc1ccc(-c2noc(CCC(=O)Nc3cccc(C)c3)n2)cc1 was read as Lassa entry inh -29%, MARV entry inh 16%, Cycloheximide cs 27* and Shiga inhibitor 100*.
For CCOc1cccc(-c2csc(C3COc4ccccc4O3)n2)c1 (configuration not stated) the results were Lassa entry inh inconclusive, MARV entry inh 1%, Cycloheximide cs 28* and Shiga inhibitor 31.
`COc1ccc(Nc2nc(-c3ccccc3)nc3ccccc23)cc1` gave Lassa entry inh 33%[46.1 µM], MARV entry inh inconclusive, Cycloheximide cs -1 and Shiga inhibitor -2.
COc1ccc2nc(NC(=O)c3cccc(OCc4c(C)noc4C)c3)sc2c1 was read as Lassa entry inh inconclusive, MARV entry inh inconclusive, Cycloheximide cs 44* and Shiga inhibitor 118*.
For CCCn1c(O)c(N=NC(=O)c2ccco2)c2ccccc21 the results were Lassa entry inh inconclusive, MARV entry inh inconclusive, Cycloheximide cs 8 and Shiga inhibitor 53*.
`COc1ccc(-c2nnc(SCC#N)o2)cc1` gave Lassa entry inh 16%, MARV entry inh 4%, Cycloheximide cs 15* and Shiga inhibitor 37.
CC(NC(=O)/C(C#N)=C/c1cn[nH]c1-c1ccccc1)c1ccccc1 (configuration not stated) was read as Lassa entry inh 11µM*, MARV entry inh inconclusive, Cycloheximide cs 22 and Shiga inhibitor 14.
Screening Cc1ccc(NC(=O)c2cc(C)n(-c3ccccc3)c2C)cc1 returned Lassa entry inh 2.8µM*, MARV entry inh 2.2µM*, Cycloheximide cs 26* and Shiga inhibitor 25.
For O=C(Nn1cnc2ccccc2c1=O)c1ccc(Cl)c([N+](=O)[O-])c1 the results were Lassa entry inh 0%, MARV entry inh -2%, Cycloheximide cs -1 and Shiga inhibitor -4.
Screening CC(=O)c1ccc(NC(=O)CNCc2cccs2)cc1 returned Cycloheximide cs 54* and Shiga inhibitor 52*.
For COc1ccccc1CNc1ncnc2sccc12 the results were Lassa entry inh inconclusive, MARV entry inh 6.3µM*, Cycloheximide cs 8 and Shiga inhibitor 10.
For Cc1ccc(-n2c(=O)c3cccnc3n2CC(=O)NCc2ccc(Cl)cc2)cc1 the results were Lassa entry inh 7%[46.1 µM] and MARV entry inh 3%[46.1 µM].
Screening COc1cc(/C=C/C(=O)c2ccc(C)cc2)ccc1OCC#N returned Lassa entry inh 10µM*, MARV entry inh inconclusive, Cycloheximide cs 81* and Shiga inhibitor 107*.
Cc1ccc(C(=O)C[n+]2ccc3ccccc3c2)cc1 was read as Lassa entry inh inconclusive, MARV entry inh inconclusive, Cycloheximide cs 22* and Shiga inhibitor 45.
`CCN1CCN(S(=O)(=O)c2ccc(C(=O)Nc3sc4c(c3C(N)=O)CCN(CC)C4)cc2)CC1` gave Lassa entry inh inconclusive, MARV entry inh 8.9µM*, Cycloheximide cs -5 and Shiga inhibitor -35.
`O=C(NCCc1ccc(Cl)cc1)c1ccc2nc[nH]c2c1` gave Lassa entry inh 16%, MARV entry inh -5%[46.1 µM], Cycloheximide cs 15 and Shiga inhibitor 76.
O=S(=O)(c1ccc2c(c1)OCCO2)N1CCN(S(=O)(=O)c2ccc3c(c2)OCCO3)CC1 was read as Cycloheximide cs -6 and Shiga inhibitor -4.
Screening N#C/C(=C/c1ccc2c(c1)OCO2)C(=O)Nc1ccc(O)cc1 returned Lassa entry inh -17%[46.1 µM], MARV entry inh -20%[46.1 µM], Cycloheximide cs 49* and Shiga inhibitor 54.
`CC(=O)NC(NC(=S)Nc1ccc(N=Nc2ccccc2)cc1)C(Cl)(Cl)Cl` (configuration not stated) gave Lassa entry inh inconclusive, MARV entry inh inconclusive, Cycloheximide cs 60* and Shiga inhibitor 71*.
O=C(CCCC(=O)N1CCc2ccccc21)N1CCc2ccccc21 was read as Lassa entry inh -1%, MARV entry inh 19%, Cycloheximide cs -2 and Shiga inhibitor -11.
`COc1cccc(CC2(CO)CCCN(Cc3cc4ccccc4[nH]3)C2)c1` (configuration not stated) gave Lassa entry inh inconclusive, MARV entry inh 4µM*, Cycloheximide cs 1 and Shiga inhibitor -5.
Screening COc1ccc(Cn2c(CCC(=O)Nc3cc(OC)c(OC)c(OC)c3)nc3cccnc32)cc1 returned Lassa entry inh -28%[46.1 µM] and MARV entry inh 0%[46.1 µM].
